Values without a mark were called inactive. Results filed as inconclusive are left out. Calls of active or inactive are those of the source. Unless noted, calls come from the whole dose curve; as a rule, active = well fitted curve in the direction sought with a large enough effect in the repeat runs; inconclusive = weak or mixed curves; inactive = no such curve, though single readings can be large; an effect the other way counts as inactive or inconclusive.

Assay [1] is described as follows: qHTS assay to identify small molecule agonists of the hypoxia (HIF-1) signaling pathway - cell viability counter screen (AID 1224844; calls by dose curve; note: nearly all actives have a fitted effect of over 50% in size; note: potency is the fitted concentration of half-maximal effect). The procedure, abridged:
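In this counter screen, HRE-bla ME-180 cell viability after 17 hrs of compound exposure at 37C was read by CellTiter-Glo luminescence, multiplexed with the beta-lactamase reporter measurement.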
In general terms: In qHTS, concentration-response curves come from the screen itself.

Assay [2] can be described thus: qHTS assay to identify small molecule agonists of H2AX (AID 1224845; active = well fitted activation curve with a large enough effect in the signal ratio in the repeat runs, not every such curve was filed as active; the % refers to the signal ratio). The procedure, abridged: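 Wild-type CHO-K1 cells, plated overnight, exposed 3hr at 37C to 15 concentrations (0.76% DMSO final). Lysed, then HTRF anti-pH2AX (S139) cryptate and anti-H2AX-d2 antibodies, 24 hr room temperature; 665/620 nm emission read.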
Assay [3] is described as follows: qHTS assay to identify small molecule agonists of the hypoxia (HIF-1) signaling pathway (AID 1224846; active = well fitted activation curve with a large enough effect in the signal ratio in the repeat runs, not every such curve was filed as active; the % refers to the signal ratio; note: potency is the fitted concentration of half-maximal effect). In short, it runs like this:
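ME-180 HRE-bla reporter cells; compounds in DMSO, 17 h at 37C; read-out beta-lactamase via CCF4-AM FRET.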

A short description of assay [4]: qHTS assay to identify small molecule antagonists of the estrogen related receptor (ERR) signaling pathway from Tox21 library (AID 1224848). Note: nearly all actives have a fitted effect of over 50% in size. In short, it runs like this:
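Compounds dissolved in DMSO are pin-transferred onto ERR reporter cells (2,000 per well) that have settled for 6 h at 37 C. Plates then incubate 18 h at 37 C before ONE-Glo luciferase reagent and a luminescence read 30 min later.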

Assay [5] can be described thus: qHTS assay to identify small molecule agonists of the estrogen related receptor (ERR) signaling pathway from Tox21 library (AID 1224849; calls by dose curve; note: nearly all actives have a fitted effect of over 15% in size). The following applies: ERR reporter cell line, ONE-Glo luciferase, 18 h; at 92.4 µM (top of the series) unless noted. The procedure, abridged:
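Luciferase activity in ERR pathway reporter cells served as the agonist readout; exposure lasted 18 h at 37 C, with ONE-Glo detection after 30 min at room temperature.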

Assay [6] is described as follows: qHTS RealTime-Glo MT Cell Viability Assay in HEK293 cells - 32 hour (AID 1224868). Note: top concentration of the series differs between compounds; nearly all actives have a fitted effect of over 50% in size. In short, it runs like this:
(§1)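 HEK293 cells seeded with NanoLuc/prosubstrate reagent, rested 5 h at 37 C, then dosed and kept at 37 C up to 40 h. Nonlytic real-time luminescence from viable cells read at 0, 8, 16, 24, 32 and 40 h.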

The nature of assay [7]: A CellTox Green Cytotoxicity Assay to monitor cytotoxicity in HEK293 cells - 0 hour (AID 1224869). Note: nearly all actives have a fitted effect of over 50% in size. In short, it runs like this:
(§2)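 Real-time, in one plate: 600 HEK293 cells/well with dead-cell DNA dye, pinned compound after 5 h, 37 C incubation over 40 h; viable cells give no appreciable fluorescence.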

Assay [8] is described as follows: qHTS RealTime-Glo MT Cell Viability Assay in HepG2 cells - 40 hour (AID 1224870). Note: nearly all actives have a fitted effect of over 50% in size. The procedure, abridged: (§3)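 HepG2 cells (600/well) mixed with RealTime-Glo MT reagent, settled 5 h at 37 C/5% CO2 before compound addition. Nonlytic NanoLuc luminescence from viable-cell prosubstrate reduction read repeatedly during 40 h treatment at 37 C.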
Assay [9] in a line: A CellTox Green Cytotoxicity Assay to monitor cytotoxicity in HEK293 cells - 40 hour (AID 1224871). Note: nearly all actives have a fitted effect of over 45% in size. Note: potency is the fitted concentration of half-maximal effect. In short, it runs like this: as §2
The nature of assay [10]: qHTS RealTime-Glo MT Cell Viability Assay in HEK293 cells - 16 hour (AID 1224872). The procedure, abridged: as §1
Assay [11] in a line: qHTS RealTime-Glo MT Cell Viability Assay in HepG2 cells - 8 hour (AID 1224873). Note: nearly all actives have a fitted effect of over 55% in size. The procedure, abridged:
as §3

Assay [12] can be described thus: qHTS RealTime-Glo MT Cell Viability Assay in HEK293 cells - 40 hour (AID 1224874). Note: nearly all actives have a fitted effect of over 50% in size. The following applies: RealTime-Glo luminescence; max response: stronger effect = lower value. In short, it runs like this:
(§4)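 Kinetic, non-lysing viability readout. Seed HEK293 (600/well) with reagent, incubate 5 h at 37 C/5% CO2, pin 23 nL compound in DMSO, incubate at 37 C, read luminescence at 0, 8, 16, 24, 32, 40 h.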

Assay [13] in a line: A CellTox Green Cytotoxicity Assay to monitor cytotoxicity in HEK293 cells - 24 hour (AID 1224875). Note: nearly all actives have a fitted effect of over 45% in size. Note: potency is the fitted concentration of half-maximal effect. In short, it runs like this:
as §2

The nature of assay [14]: A CellTox Green Cytotoxicity Assay to monitor cytotoxicity in HepG2 cells - 16 hour (AID 1224876). Note: nearly all actives have a fitted effect of over 45% in size. The procedure, abridged: (§5)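 Cytotoxicity was tracked as dead-cell DNA fluorescence in HepG2 cells treated with test compounds at 37 C; each time-point value comes from one kinetic series spanning 0, 8, 16, 24, 32 and 40 h.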
Assay [15] is described as follows: qHTS RealTime-Glo MT Cell Viability Assay in HepG2 cells - 32 hour (AID 1224877). Note: nearly all actives have a fitted effect of over 55% in size. In short, it runs like this:
(§6)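 HepG2 cells (600/well) were dispensed with RealTime-Glo reagents, incubated 5 h at 37 °C, then treated with compounds in DMSO for up to 40 h. Nonlytic NanoLuc luminescence reflecting viable cells was read at each stated time point.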

Assay [16] is described as follows: A CellTox Green Cytotoxicity Assay to monitor cytotoxicity in HepG2 cells - 24 hour (AID 1224878). Note: nearly all actives have a fitted effect of over 45% in size. In short, it runs like this: as §5
Assay [17] can be described thus: A CellTox Green Cytotoxicity Assay to monitor cytotoxicity in HepG2 cells - 40 hour (AID 1224879). Note: nearly all actives have a fitted effect of over 40% in size. In short, it runs like this: as §5
The nature of assay [18]: qHTS RealTime-Glo MT Cell Viability Assay in HEK293 cells - 0 hour (AID 1224880). The procedure, abridged: as §4
Assay [19] in a line: qHTS RealTime-Glo MT Cell Viability Assay in HepG2 cells - 24 hour (AID 1224867). Note: nearly all actives have a fitted effect of over 50% in size. In short, it runs like this: as §6
Assay [20] is described as follows: qHTS assay to identify small molecule agonists of H2AX - cell viability counter screen (AID 1224847; calls by dose curve; note: top concentration of the series differs between compounds; nearly all actives have a fitted effect of over 30% in size). The procedure, abridged:
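Counter-screen for viability: CellTiter-Glo ATP luminescence read after 3 h compound treatment (15-point titration, 0.76% DMSO final) of CHO-K1 cells at 37C, with 30 min room-temperature reagent incubation.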
% is set by controls: 0 for no effect and ±100 for the full control effect.

For the compound `O=[N+]([O-])c1ccc(Cl)c(Cl)c1Cl`, the Potency entry in assay [1], in assay [2], in [3], in assay [4], in assay [6] and in [7] was “inactive” throughout. Besides, the Potency entry in [8], in assay [10], in assay [11], in [14], in [15] and in assay [16] was “inactive” in each case. In addition, the Potency result in assay [17] and in assay [18] was “inactive” in each case. For the same compound, the activity change, positive = activation in [5] is -11%. The Potency in assay [9] was 34.2 µM (active); in assay [13] it was 24.2 µM (active). Besides, the max response in [12] is -8.94%.

As to `CC(C)N(C(=O)SC/C(Cl)=C/Cl)C(C)C`, the Potency result in assay [1], in assay [2], in [3], in assay [19], in [6] and in assay [7] was “inactive” throughout. Also, the Potency entry in assay [8], in assay [11], in [14], in assay [15], in assay [16] and in assay [17] was “inactive” each time. Further, the Potency result in assay [18] is “inactive”. Besides, the Potency in assay [9] is 43.9 µM (active). The max response in [12] is -22.2%.

On to `CC[N+]1(CC)CCC(OC(=O)C(O)(c2ccccc2)c2ccccc2)C1` (centres undefined), for which the Potency result in [1], in assay [2], in assay [3], in assay [20], in assay [19] and in assay [6] was “inactive” each time. For the same compound, the Potency entry in [7], in assay [8], in [9], in assay [10], in [11] and in assay [14] was “inactive” in each case. Moreover, the Potency entry in assay [15], in assay [16], in [17] and in assay [18] was “inactive” in each case. The max response in [12] was 2.71%.

Consider `CC(C)C(Br)C(=O)NC(N)=O` (centres undefined), for which the Potency entry in assay [1], in assay [2], in [3], in assay [20], in assay [19] and in assay [6] was “inactive” each time. The Potency result in [8], in assay [9], in assay [10], in assay [11], in assay [13] and in [14] was “inactive” each time. Further, the Potency entry in assay [15], in [16] and in assay [17] was “inactive” each time. In addition, the max response in assay [12] is 7.13%.

As for `CC(=O)[O-].CC(=O)[O-].[Co+2]`, the Potency entry in assay [1], in assay [2], in assay [20], in [6], in [8] and in assay [9] was “inactive” throughout. For the same compound, the Potency result in assay [10], in [11], in assay [13], in assay [14], in assay [15] and in assay [17] was “inactive” throughout. The Potency entry in assay [18] is “inactive”. Besides, in assay [3], the Potency was 21.9 µM (active). Also, the max response in assay [12] is 8.26%.

As for `CSC(=O)c1c(C(F)F)nc(C(F)(F)F)c(C(=O)SC)c1CC(C)C`, the Potency result in assay [1], in assay [2], in [3], in [20], in [19] and in assay [6] was “inactive” in each case. Also, the Potency entry in assay [8], in assay [9], in [10], in assay [11], in assay [13] and in [14] was “inactive” throughout. Besides, the Potency result in assay [17] and in [18] was “inactive” in each case. For the same compound, the max response in [12] was -19%.

As to `Cc1c([N+](=O)[O-])c(C)c([N+](=O)[O-])c(C(C)(C)C)c1[N+](=O)[O-]`, the Potency in assay [1] was 24.5 µM (active). For the same compound, the Potency result in assay [2], in [3], in [4], in assay [19], in assay [6] and in assay [7] was “inactive” in each case. The Potency entry in [8], in assay [9], in assay [10], in assay [11], in [13] and in assay [14] was “inactive” each time. For the same compound, the Potency entry in assay [16], in assay [17] and in assay [18] was “inactive” each time. Moreover, the activity change, positive = activation in assay [5] is -4.01%. Also, in assay [12], the max response was -20%.

In the case of `O=C(NC(=O)c1ccccc1Cl)Nc1ccc(OC(F)(F)F)cc1`, the Potency entry in assay [1], in assay [2], in assay [3], in assay [20], in assay [19] and in [7] was “inactive” each time. In addition, the Potency entry in assay [8], in [9], in [11], in assay [13], in assay [14] and in assay [15] was “inactive” in each case. The Potency entry in assay [16], in assay [17] and in [18] was “inactive” each time.

Source of the values: PubChem BioAssay (Tox21).
